The sample as a whole holds a higher share of hits than the screen did.
Dicer processing = inhibitors of human Dicer processing of pre-microRNA | cat-ELCCA pre-miR-21 Dicer processing, chemiluminescence; stronger effect = higher value | 47,000 tested, 6% active | Q9UPY3 | z-score at 25 µM; in the data active = z-score above about 3, passing the limit was not always enough;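 also: plate controls were vehicle for no effect and no enzyme for full effect; higher signal means more uncleaved substrate so more Dicer inhibition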
Target sequence (Q9UPY3 whole entry, looked up): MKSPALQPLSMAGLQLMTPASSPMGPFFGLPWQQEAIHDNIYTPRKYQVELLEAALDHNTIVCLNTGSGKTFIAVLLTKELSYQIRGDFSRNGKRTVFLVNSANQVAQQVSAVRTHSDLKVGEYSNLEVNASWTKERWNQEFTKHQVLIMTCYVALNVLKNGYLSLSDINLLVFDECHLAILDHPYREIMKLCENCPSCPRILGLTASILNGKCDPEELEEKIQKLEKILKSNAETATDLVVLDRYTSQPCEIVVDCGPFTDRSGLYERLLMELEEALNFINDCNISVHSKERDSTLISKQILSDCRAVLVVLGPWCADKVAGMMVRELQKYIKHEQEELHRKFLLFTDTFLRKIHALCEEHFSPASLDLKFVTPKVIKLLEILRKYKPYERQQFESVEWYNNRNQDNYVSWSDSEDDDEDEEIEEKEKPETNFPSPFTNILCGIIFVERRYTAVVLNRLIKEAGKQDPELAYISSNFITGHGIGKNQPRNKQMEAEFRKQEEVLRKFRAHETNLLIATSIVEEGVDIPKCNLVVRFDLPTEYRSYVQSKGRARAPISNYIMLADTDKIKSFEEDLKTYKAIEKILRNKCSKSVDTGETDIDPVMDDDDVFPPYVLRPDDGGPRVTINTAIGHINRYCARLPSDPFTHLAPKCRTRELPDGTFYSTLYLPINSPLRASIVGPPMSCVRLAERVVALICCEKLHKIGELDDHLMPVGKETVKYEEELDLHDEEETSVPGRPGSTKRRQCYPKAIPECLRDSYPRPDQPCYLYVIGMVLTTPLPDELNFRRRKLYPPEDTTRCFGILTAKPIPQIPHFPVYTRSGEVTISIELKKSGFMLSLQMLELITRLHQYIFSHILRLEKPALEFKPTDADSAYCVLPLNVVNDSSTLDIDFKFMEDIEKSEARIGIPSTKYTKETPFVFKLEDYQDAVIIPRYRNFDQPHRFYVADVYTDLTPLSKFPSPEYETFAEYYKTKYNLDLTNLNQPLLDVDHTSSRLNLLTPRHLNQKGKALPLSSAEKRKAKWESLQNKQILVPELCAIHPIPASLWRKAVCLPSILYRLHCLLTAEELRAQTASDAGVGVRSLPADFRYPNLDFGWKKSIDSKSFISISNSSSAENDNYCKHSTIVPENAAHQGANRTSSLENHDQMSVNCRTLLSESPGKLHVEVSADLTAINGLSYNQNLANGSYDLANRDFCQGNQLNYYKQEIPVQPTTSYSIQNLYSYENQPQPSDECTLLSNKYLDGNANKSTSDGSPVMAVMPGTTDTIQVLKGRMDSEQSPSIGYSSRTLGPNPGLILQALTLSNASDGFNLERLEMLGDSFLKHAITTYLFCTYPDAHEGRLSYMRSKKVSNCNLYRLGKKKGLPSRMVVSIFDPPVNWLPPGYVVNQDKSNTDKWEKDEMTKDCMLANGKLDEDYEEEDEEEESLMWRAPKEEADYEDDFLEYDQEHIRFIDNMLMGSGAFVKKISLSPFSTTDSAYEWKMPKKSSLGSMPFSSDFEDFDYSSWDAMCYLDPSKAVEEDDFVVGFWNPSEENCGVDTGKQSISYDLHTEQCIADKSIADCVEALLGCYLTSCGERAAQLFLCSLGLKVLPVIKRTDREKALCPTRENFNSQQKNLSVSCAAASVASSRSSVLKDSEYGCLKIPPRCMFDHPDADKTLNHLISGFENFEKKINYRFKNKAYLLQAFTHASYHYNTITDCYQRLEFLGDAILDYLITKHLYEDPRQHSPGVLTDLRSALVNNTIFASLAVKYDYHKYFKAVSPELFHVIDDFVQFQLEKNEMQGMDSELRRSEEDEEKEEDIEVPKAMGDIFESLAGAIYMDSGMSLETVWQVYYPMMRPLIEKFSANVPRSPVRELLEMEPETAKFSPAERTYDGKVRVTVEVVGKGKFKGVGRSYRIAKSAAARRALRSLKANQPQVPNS
An asterisk follows results filed as active.

SMILES | Dicer processing
COc1ccc(SCCC(=O)NNS(=O)(=O)c2sc3ccc(Cl)cc3c2C)cc1 | -0.16
Cc1cccn2cc(-c3cccc(S(=O)(=O)N4CCCC4)c3)nc12 | -0.04
COCCNC(=O)c1nn2c(C(F)(F)F)c3c(nc2c1Cl)-c1ccccc1CC3 | 4.73*
FC(F)(F)c1cnc(CSc2c(Cl)cccc2Cl)c(Cl)c1 | -0.61
O=C(Nc1ccc(F)cc1)N1CCN(c2ccccc2F)CC1 | 0.41
O=C(O)c1cccc2cccc(S(=O)c3ccccc3)c12 (stereo unspecified) | -0.85
Cc1ccc2nc(/C=C/c3ccco3)oc(=O)c2c1 | 10.7*
CSc1nnc2c(n1)OC(C)=Nc1ccc(Br)cc1-2 | 1.93
CCOC(=O)Cn1cnc2sc(C)c(C)c2c1=O | 4.88
CC1(C)Cc2c(c(N3CCOCC3)nc3sc(C(=O)Nc4ccccc4)c(N)c23)CO1 | 2.29
COC(=O)C1=C(C)Nc2ncnn2C1c1cccc(F)c1 (stereo unspecified) | -0.01
CCCCC(=O)N(c1ccc2oc(=O)sc2c1)S(=O)(=O)c1ccc(OC)cc1 | 2.41
CCOC(=O)c1c(Cl)c(C(C)(C)C)nc(Sc2ccccn2)c1C#N | 2.03
CCOC(=O)c1c[nH]c2ccccc2c1=O | 3.05*
CCSc1nc2c(c(=O)n1CC)C1(CCCC1)Cc1ccccc1-2 | 1.28
Cc1c(CNC(=O)c2nn3c(c2Cl)NC(c2cccs2)CC3C(F)(F)F)cnn1C (stereo unspecified) | 1.23
COc1ccc(Br)c(OC)c1C(=O)NC(=O)Nc1c(C)cc(Br)cc1C | -0.4
CCn1c2ccccc2c2cc(CN3CCN(S(=O)(=O)c4ccccc4)CC3)ccc21 | 0.78
COc1ccc2cc(C(=O)/C=C/N(C)C)ccc2c1 | -0.67
CSC(SC)=C(C#N)S(=O)(=O)c1ccc(Cl)cc1 | 3.16*
O=C(Nc1nnc(C(F)(F)F)s1)c1c(F)cccc1F | -0.09
C(=N\Nc1ncnc2sc(-c3ccccc3)cc12)/c1ccncc1 | 2.83
O=C(Nc1ccccc1)N1CCSCC1 | 1.61
O=C1C2ON(c3ccccc3)C(c3ccccc3O)C2C(=O)N1c1ccc(Br)cc1 (stereo unspecified) | 3.39*
Cc1cc(Br)ccc1NC(=O)C1Sc2nnc(C)n2NC1c1ccccc1 (stereo unspecified) | 0.34
SMILES | Dicer processing
Nc1nc(NCc2cccs2)nn1-c1ccccc1 | 4.27*
N#Cc1ccc(CNC(=S)Nc2cc(Cl)ccc2Cl)cc1 | 1.16
Cc1csc2c(=O)sc(NC(=O)c3ccc(C(C)(C)C)cc3)nc12 | 0.15
CCOC(=O)c1sc(=S)n(-c2ccc(OC)cc2)c1N | 2.19
CCN1C(=O)C(O)(CC(=O)c2cccs2)c2ccccc21 (stereo unspecified) | 0.2
CN(C)/C=C/C(=O)c1ccc(Cl)cc1 | -0.38
O=C1c2cccc3cccc(c23)C(=O)N1c1nc2ccccc2[nH]1 | -0.77
COc1ccccc1Nc1nc(C)cs1 | -0.15
O=c1oc2c(-c3ccc(Cl)cc3)cc(O)cc2s1 | 11.5*
c1ccc2c(c1)nc(N1CCCCC1)c1nncn12 | 1.26
COc1ccc2c(c1OC)C(=O)OC2Nc1cc(C)ccn1 (stereo unspecified) | 1.15
CCOC(=O)c1cn(-c2ccc(Cl)cc2)nn1 | -0.67
Cc1cc(C)cc(CC2CC(=O)N(CC(=O)O)C2=O)c1 (stereo unspecified) | 2.22
O=C(Nc1sc2c(c1C(=O)Nc1ccccc1)CCCC2)c1ccco1 | 3.18*
Cc1ccc(O)c(C2Nc3c(C)cccc3-c3cc(C)nn32)c1 (stereo unspecified) | 5.72*
COc1ccc(C2C(C#N)=C(N)Oc3cc(O)ccc32)cc1Br (stereo unspecified) | 0.46
CCCC[C@@]1(C2CCCC2)Cc2cc(OCC(=O)O)c(Cl)c(Cl)c2C1=O | 3.95*
Cc1cc([N+](=O)[O-])nn1CC(=O)Nc1ccccn1 | -0.84
C#CCSc1nc(CCC)c(CC=C)c(=O)[nH]1 | 7.91
O=C1N(CCOc2ccc(Cl)cc2)c2ccccc2C1(O)c1c[nH]c2ccccc12 (stereo unspecified) | -0.94
Cc1nn(Cc2nnc(SCC(=O)c3ccc(Cl)cc3)n2C)c(C)c1[N+](=O)[O-] | 2.13
Cn1c(SCC(=O)c2ccc(Cl)cc2)nnc1C(F)(F)F | -0.22
Cc1c(CC(=O)N(C)C)sc2ccccc12 | -1.25
CCc1cc2c3c(c1)C(C)=CC(C)(C)N3C(=O)C2=O | 1.34
CCc1cc(-c2[nH]ncc2-c2ccc(OC)cc2)c(O)cc1O | 0.83
SMILES | Dicer processing
CSC(=NCc1c(N(C)C)cccc1N(C)C)NS(=O)(=O)c1ccccc1 | 1.3
CCCn1c(NCc2cccc(Br)c2)nc2ccccc21 | 1.31
O=C(O)c1ccc(-n2nnnc2SCC(=O)N2CCOCC2)cc1 | 0.41
Cc1cc(F)ccc1S(=O)(=O)Nc1c(C)n(C)n(-c2ccccc2)c1=O | -0.46
CC1=N/C(=C\C=C\c2ccccc2)C(=O)O1 | -0.41
CS(=O)(=O)/C(C#N)=N/Nc1ccc(OC(F)(F)F)cc1 | -1.12
COc1ccc(C2Oc3c(OC)cccc3C3CC(c4cc(OC)ccc4O)=NN32)c(OC)c1 (stereo unspecified) | 2.82
CCNCC(=O)Nc1c(C)cccc1C | 1.8
Cc1nnc(NC(=O)CSc2nnc3c4ccccc4n(C)c3n2)s1 | 1.08
C=CCn1c(NCc2ccccc2O)nc2ccccc21 | 0.92
Cc1cc(C)c2nc(Nc3nc(C)cc(C)n3)nc(C)c2c1 | 3.28*
CCOC(=O)c1cnc2n(c1=O)CCS2 | 3.22*
CCOC(=O)C(C)N(Cc1ccccc1)C(=O)Nc1ccc(Cl)cc1 (stereo unspecified) | 0.17
FC(F)(F)c1cccc(N2CCN(c3nc(-c4ccc(Cl)cc4)cs3)CC2)c1 | -3.21
CC12CCC(=O)C=C1CCC1C2CCC2(C)C(C(=O)CO)=CCC12 (stereo unspecified) | 0.35
Cc1cc(C(=O)C(F)(F)F)c(C)n1-c1ccccc1 | 0.5
Cc1ccc(-n2c(=O)[nH]c3c(cnn3-c3ccccc3)c2=O)cc1 | 27.2
FC(F)(F)c1nnc(Nc2ccc(Cl)cc2)s1 | 7.28*
CCOc1cc(C2C(C#N)=C(N)Oc3c2c(C)nn3-c2ccccc2)ccc1O (stereo unspecified) | -7.34
Cc1cccc(C(=O)Nc2cc(F)c(Br)cc2F)c1C | 0.81
CN(C)c1ccc(C(=O)c2ccccc2C(=O)O)c(O)c1 | 3.25*
COc1c(C(=O)Nc2ccc(Cl)cc2)cnc2c1c(C)nn2C | 1.59
C/C=C/C(=O)N(CC)c1ccccc1C | 3.57*
COCOc1ccc(C(=O)O)cc1OC | -0.83
COC(=O)c1c(C)nn(C(=O)c2ccc(Cl)cc2)c1-c1snnc1C | 0.43
SMILES | Dicer processing
CCOC(=O)c1c(NC(=O)Oc2ccccc2)sc2c1CCC2 | -0.88
Nc1nc(Nc2ccc(F)cc2)sc1C(=O)c1ccccc1 | 4.25*
CC(C)CC1Oc2ccccc2C2CC(c3ccccc3O)=NN12 (stereo unspecified) | 5.29*
CC1=C(C(=O)OC(C)C)C(c2ccccc2Cl)C2=C(CCCC2=O)N1 (stereo unspecified) | -0.99
Cc1ccc2c(=O)c(C(=O)c3ccccc3Cl)coc2c1 | 3.81*
C(=C/c1nnnn1-c1ccccc1)/Nc1ccccc1 | 0.33
O=C1OC(/C=C/c2ccccc2)=NC/1=C/c1cccc2ccccc12 | 3.48*
O=C(/C=C/c1cccs1)NC(=S)Nc1nc(-c2ccc(Cl)cc2)cs1 | 0.4
CC1CCCC(C)N1C(=O)C1Sc2nnc(-c3ccccc3)n2NC1c1ccc(F)cc1 (stereo unspecified) | -1.47
CCCCCOC(=O)CSc1nc2ccccc2s1 | -0.75
CCCCN1Cc2c(n(CC(N)=O)c3cc(-c4ccccc4)nn3c2=O)C1=O | -0.98
O=C(Nc1cccnc1)c1cc2c(ccc3ccccc32)o1 | -0.39
Cc1ccc(-c2nnc(NCc3ccccc3)c3ccccc23)cc1S(=O)(=O)NCCO | 0.06

Bioassay records as filed in PubChem.
